Laboratory results published in PubChem BioAssay (Tox21).
Inconclusive results are not listed. The source made the active and inactive calls. Unless noted, the call rests on the fitted dose curve.

Experiments:
[1] = Nuclear factor erythroid 2-related factor 2/antioxidant responsive element (Nrf2/ARE) small molecule agonists: qHTS cell viability counter screen in human keratinocytes (AID 1919968; active means well fitted curve in the direction sought with a large enough effect in the repeat runs; an effect the other way counts as inactive or inconclusive; further: nearly all actives have a fitted effect of over 55% in size; further: potency means the concentration at half of the fitted maximal effect)
Procedure, shortened: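 KeratinoSens cells (HaCaT keratinocytes stably carrying an ARE-luciferase reporter) were seeded at 1,500 cells/well and rested 5 h at 37 C/5% CO2. They were then exposed to compounds in DMSO for 23 h. Viability was read by CellTiter-Fluor fluorescence after 1 h.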

[2] = target: Gonadotropin-releasing hormone receptor (Homo sapiens) (UniProt P30968); test: Human gonadotropin-releasing hormone receptor (GnRHR) small molecule agonists, calcium flux assay in GnRHR-HEK293 cells (AID 1920063); further: nearly all actives have a fitted effect of over 35% in size
Procedure, shortened: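 HEK293 cells stably expressing human GnRHR were plated 18 h at 37 °C, loaded with calcium dye 1 h at 37 °C, then given compound in agonist mode; fluorescence (Ex/Em 480/540) read kinetically for 3 min at 1 s intervals.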

[3] = target: KiSS-1 receptor (Homo sapiens) (UniProt Q969F8); test: Human kisspeptin (KISS1R) small molecule agonists, calcium flux assay in KISS1R-HEK293 cells (AID 1920064; active means well fitted curve in the direction sought with a large enough effect in the repeat runs; an effect the other way counts as inactive or inconclusive)
Procedure, shortened: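 HEK293 cells stably expressing human KISS1R were plated 18 h at 37 °C, loaded with calcium dye for 1 h at 37 °C, then given compound by pin tool. Fluorescence (Ex/Em 480/540) was read kinetically for 3 min.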

[4] = G protein-coupled receptor (GPCR) small molecule agonists, calcium flux assay: HEK293 wild type cell line counter screen (AID 1920065)
Procedure, shortened: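 Cells were plated and cultured 18 h at 37 C/5% CO2, then loaded with calcium dye for 1 h at 37 C. Compounds in DMSO were pin-transferred in agonist mode, and fluorescence (Ex/Em 480/540) was read kinetically for 3 min at 1 s intervals.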

[5] = p53 small molecule agonists, cell-based qHTS assay with human liver microsomes (AID 1963577)
Procedure, shortened: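 Compounds act here after metabolic activation: human liver microsomes and NADPH, both at 0.5 mg/mL final, were co-added to p53RE-bla cells. Incubation ran 16 h at 37 C, followed by LiveBLAzer detection.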

[6] = p53 small molecule agonists, cell-based qHTS assay with rat liver microsomes (AID 1963578)
Procedure, shortened: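 Read-out is beta-lactamase reporter fluorescence (LiveBLAzer, 2 h, room temperature, dark) in p53RE-bla cells treated 16 h at 37 C with compound, rat liver microsomes and NADPH, both 0.5 mg/mL final.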

[7] = p53 small molecule agonists, cell-based qHTS assay with human liver microsomes: qHTS cell viability counter screen (AID 1963579); further: nearly all actives have a fitted effect of over 45% in size
Procedure, shortened: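 Cells carrying the p53 response-element beta-lactamase reporter are treated for 16 h at 37 C with test compounds in the presence of human liver microsomes and NADPH (both 0.5 mg/mL final); ATP-based CellTiter-Glo luminescence then reports viability.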

[8] = p53 small molecule agonists, cell-based qHTS assay with rat liver microsomes: qHTS cell viability counter screen (AID 1963580); further: nearly all actives have a fitted effect of over 45% in size
Procedure, shortened: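 HCT-116 p53RE-bla, 4,000 cells/well, 5 h pre-incubation; cpd + rat liver microsomes 0.5 mg/mL + NADPH 0.5 mg/mL (final); 16 h, 37 C; CellTiter-Glo, 30 min RT; luminescence.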

[9] = p53 small molecule agonists, cell-based qHTS assay: qHTS cell viability counter screen (AID 1963581); further: nearly all actives have a fitted effect of over 45% in size
Procedure, shortened: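 p53RE-bla HCT-116 cells were exposed to compounds for 16 h at 37 C; after the beta-lactamase FRET read in the same wells, CellTiter-Glo was added and luminescence (intracellular ATP) read after 30 min at room temperature.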

[10] = p53 small molecule agonists, cell-based qHTS assay (AID 1963582; active means well fitted activation curve with a large enough effect in the signal ratio in the repeat runs, not every such curve was filed as active; the % refers to the signal ratio)
Procedure, shortened: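 p53RE-bla beta-lactamase reporter cells rested 5 h at 37 C/5% CO2, then received compounds in DMSO by pin transfer and were incubated 16 h at 37 C. LiveBLAzer B/G FRET substrate was loaded for 2 h at room temperature before fluorescence reading.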

[11] = target: 5-hydroxytryptamine receptor 2A (Homo sapiens) (UniProt P28223); test: 5-hydroxytryptamine receptor 2A (HTR2A) small molecule agonists, cell-based qHTS assay (AID 1963587); further: nearly all actives have a fitted effect of over 30% in size
Procedure, shortened: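 Kinetic calcium-flux fluorescence (2 min, 1 sec intervals) after compound addition in agonist mode. HTR2A-CHO cells were cultured 18 h, then dye-loaded 1 h at 37 C.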

[12] = target: Muscarinic acetylcholine receptor M1 (Homo sapiens) (UniProt P11229); test: Cholinergic receptor muscarinic 1 (CHRM1) small molecule agonists, cell-based qHTS assay (AID 1963589); further: nearly all actives have a fitted effect of over 35% in size
Procedure, shortened: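 CHO cells stably expressing human CHRM1, seeded 18 h at 37 C/5% CO2, dye-loaded 1 h at 37 C, then given compound in agonist mode; intracellular calcium fluorescence read kinetically at 1 s intervals. Fifteen concentrations, three independent runs.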

[13] = cAMP Responsive Elements (CRE) small molecule agonists, cell-based qHTS assay (AID 1963590)
Procedure, shortened: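 CRE-bla HEK 293T cells in DMEM with 10% dialyzed FBS, NEAA, pyruvate and 25 mM HEPES were plated 18 h at 37 C/5% CO2, then exposed to compounds in DMSO for 3 h before LiveBLAzer B/G FRET substrate addition.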

[14] = cAMP Responsive Elements (CRE) small molecule antagonists, cell-based qHTS assay (AID 1963591; active means well fitted inhibition curve with a large enough effect in the signal ratio in the repeat runs, not every such curve was filed as active; the % refers to the signal ratio)
Procedure, shortened: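 CRE-bla HEK293T cells were plated 18 h at 37 °C/5% CO2, pinned with compound in DMSO, then stimulated with NKH477 at 0.25 uM final for 3 h. LiveBLAzer B/G FRET substrate was added and plates incubated 2 h at room temperature.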

[15] = target: Beta-2 adrenergic receptor (Homo sapiens) (UniProt P07550); test: Adrenergic beta2 receptor (ADRB2) small molecule antagonists, cell-based qHTS assay (AID 1963592); further: series mostly up to about 92 µM; nearly all actives have a fitted effect of over 50% in size
Procedure, shortened: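 Cells (CHO, stable ADRB2 overexpression) incubated 18-20hr at 37C; compounds added from DMSO; agonist mix (1nM isoproterenol, 100uM IBMX, 25uM Ro-20-1724) added; 0.5hr RT; d2-cAMP and anti-cAMP-cryptate added; 1hr RT; 665/615 nm read.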

[16] = target: Beta-2 adrenergic receptor (Homo sapiens) (UniProt P07550); test: Adrenergic beta2 receptor (ADRB2) small molecule agonists, cell-based qHTS assay (AID 1963593);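 further: CHO cells stably overexpressing human ADRB2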
Procedure, shortened: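 CHO cells stably over-expressing ADRB2 were plated overnight at 37C, then dosed with compounds plus a stimulation mix containing 100uM IBMX and 25uM Ro-20-1724 for 0.5hr at room temperature. cAMP was measured by HTRF competition, 1hr.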

[17] = target: D(2) dopamine receptor (Homo sapiens) (UniProt P14416); test: Dopamine D2 receptor (DRD2) small molecule agonists, cell-based qHTS assay (AID 1963594); further: nearly all actives have a fitted effect of over 35% in size
Procedure, shortened: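 cAMP accumulation in DRD2-HEK293 cells measured by HTRF after 1 h detection; compounds added 10 min before NKH477 (200nM […]) forskolin-analogue stimulation, 30 min at room temperature, with Ro20-1724 present at 0.1 mM final.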

[18] = target: D(2) dopamine receptor (Homo sapiens) (UniProt P14416); test: Dopamine D2 receptor (DRD2) small molecule antagonists, cell-based qHTS assay (AID 1963595; active means well fitted inhibition curve with a large enough effect in the signal ratio in the repeat runs, with a control signal flat; the % refers to the signal ratio)
Procedure, shortened: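 HTRF cAMP read-out at 665 and 620 nm emission (340 nm excitation). Antagonist mode: compounds were tested against 12 nM quinpirole in DRD2-HEK293 cells, with 200 nM NKH477 raising cAMP and 0.1 mM Ro20-1724 blocking its breakdown.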

[19] = target: Muscarinic acetylcholine receptor M1 (Homo sapiens) (UniProt P11229); test: Cholinergic receptor muscarinic 1 (CHRM1) small molecule antagonists, cell-based qHTS assay (AID 1963588); further: nearly all actives have a fitted effect of over 40% in size
Procedure, shortened: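 CHRM1-CHO calcium-flux assay, antagonist mode. Cells were seeded 18 h, dye-loaded 1 h at 37 C and given compound for 5 min at RT, then acetylcholine was added at 50nM. FDSS fluorescence was read 3 min; 15 concentrations, three runs.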

[20] = target: 5-hydroxytryptamine receptor 2A (Homo sapiens) (UniProt P28223); test: 5-hydroxytryptamine receptor 2A (HTR2A) small molecule antagonists, cell-based qHTS assay (AID 1963586); further: nearly all actives have a fitted effect of over 45% in size
Procedure, shortened: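 Antagonist-mode intracellular calcium assay: DOI (4 nM) added after 5 min compound pre-incubation at room temperature to dye-loaded HTR2A-CHO cells. Fluorescence followed for 3 min, sampled every second.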

Measured: Potency

Sequence of Gonadotropin-releasing hormone receptor (Homo sapiens) (P30968 whole entry, looked up): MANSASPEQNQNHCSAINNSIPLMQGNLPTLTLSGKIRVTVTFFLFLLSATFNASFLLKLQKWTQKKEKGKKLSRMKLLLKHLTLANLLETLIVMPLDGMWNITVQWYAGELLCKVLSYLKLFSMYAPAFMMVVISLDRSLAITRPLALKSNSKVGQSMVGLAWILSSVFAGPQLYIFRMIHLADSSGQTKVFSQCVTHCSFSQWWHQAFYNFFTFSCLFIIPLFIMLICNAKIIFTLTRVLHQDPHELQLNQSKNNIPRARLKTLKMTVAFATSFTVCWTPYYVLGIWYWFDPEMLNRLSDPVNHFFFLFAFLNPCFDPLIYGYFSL
Sequence of Muscarinic acetylcholine receptor M1 (Homo sapiens) (P11229 whole entry, looked up): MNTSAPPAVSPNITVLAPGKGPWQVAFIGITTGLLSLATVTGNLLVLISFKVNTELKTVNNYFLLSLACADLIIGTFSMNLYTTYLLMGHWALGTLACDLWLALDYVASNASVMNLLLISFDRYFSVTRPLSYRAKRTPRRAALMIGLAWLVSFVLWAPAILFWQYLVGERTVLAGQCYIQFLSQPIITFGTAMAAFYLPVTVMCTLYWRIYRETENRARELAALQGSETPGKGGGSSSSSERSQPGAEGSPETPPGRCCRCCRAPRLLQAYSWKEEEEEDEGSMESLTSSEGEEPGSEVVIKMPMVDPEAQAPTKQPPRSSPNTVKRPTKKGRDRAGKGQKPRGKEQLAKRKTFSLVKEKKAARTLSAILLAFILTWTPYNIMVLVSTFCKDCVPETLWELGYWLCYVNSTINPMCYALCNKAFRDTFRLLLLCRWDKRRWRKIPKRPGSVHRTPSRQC
Sequence of KiSS-1 receptor (Homo sapiens) (Q969F8 whole entry, looked up): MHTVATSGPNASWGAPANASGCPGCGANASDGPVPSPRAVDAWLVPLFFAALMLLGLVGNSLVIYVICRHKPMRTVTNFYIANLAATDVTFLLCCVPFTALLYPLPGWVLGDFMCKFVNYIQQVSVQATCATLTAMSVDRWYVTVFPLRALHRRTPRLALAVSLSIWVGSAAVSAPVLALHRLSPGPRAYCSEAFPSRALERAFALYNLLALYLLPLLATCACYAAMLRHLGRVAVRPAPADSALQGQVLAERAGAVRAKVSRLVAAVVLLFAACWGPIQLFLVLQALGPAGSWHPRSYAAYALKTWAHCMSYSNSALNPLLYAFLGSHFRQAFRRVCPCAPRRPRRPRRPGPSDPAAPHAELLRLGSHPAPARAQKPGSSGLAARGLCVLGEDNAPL
Sequence of 5-hydroxytryptamine receptor 2A (Homo sapiens) (P28223 whole entry, looked up): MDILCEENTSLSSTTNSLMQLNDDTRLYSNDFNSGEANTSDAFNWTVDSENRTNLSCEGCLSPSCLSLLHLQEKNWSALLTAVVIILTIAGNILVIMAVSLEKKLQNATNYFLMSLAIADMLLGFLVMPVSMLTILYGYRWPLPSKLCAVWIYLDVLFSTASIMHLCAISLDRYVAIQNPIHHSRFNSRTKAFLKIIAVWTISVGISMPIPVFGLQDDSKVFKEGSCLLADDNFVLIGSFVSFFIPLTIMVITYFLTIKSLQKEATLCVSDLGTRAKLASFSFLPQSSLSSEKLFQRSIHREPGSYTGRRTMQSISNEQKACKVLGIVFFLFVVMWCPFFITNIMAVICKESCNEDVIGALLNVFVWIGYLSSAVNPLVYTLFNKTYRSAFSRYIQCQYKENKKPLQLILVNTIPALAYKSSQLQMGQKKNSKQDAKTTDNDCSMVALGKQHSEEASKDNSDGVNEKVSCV
Sequence of Beta-2 adrenergic receptor (Homo sapiens) (P07550 whole entry, looked up): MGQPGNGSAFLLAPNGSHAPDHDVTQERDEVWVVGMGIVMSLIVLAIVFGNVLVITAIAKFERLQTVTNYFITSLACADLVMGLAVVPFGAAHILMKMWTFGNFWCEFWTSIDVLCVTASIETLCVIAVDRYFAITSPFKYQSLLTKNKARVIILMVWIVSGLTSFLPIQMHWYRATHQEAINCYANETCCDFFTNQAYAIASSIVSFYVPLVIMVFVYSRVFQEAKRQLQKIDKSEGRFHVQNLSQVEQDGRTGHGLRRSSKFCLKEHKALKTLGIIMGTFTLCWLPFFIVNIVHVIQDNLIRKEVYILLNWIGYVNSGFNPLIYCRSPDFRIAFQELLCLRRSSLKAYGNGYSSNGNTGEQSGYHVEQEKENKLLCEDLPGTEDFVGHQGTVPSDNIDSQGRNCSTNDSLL
Sequence of D(2) dopamine receptor (Homo sapiens) (P14416 whole entry, looked up): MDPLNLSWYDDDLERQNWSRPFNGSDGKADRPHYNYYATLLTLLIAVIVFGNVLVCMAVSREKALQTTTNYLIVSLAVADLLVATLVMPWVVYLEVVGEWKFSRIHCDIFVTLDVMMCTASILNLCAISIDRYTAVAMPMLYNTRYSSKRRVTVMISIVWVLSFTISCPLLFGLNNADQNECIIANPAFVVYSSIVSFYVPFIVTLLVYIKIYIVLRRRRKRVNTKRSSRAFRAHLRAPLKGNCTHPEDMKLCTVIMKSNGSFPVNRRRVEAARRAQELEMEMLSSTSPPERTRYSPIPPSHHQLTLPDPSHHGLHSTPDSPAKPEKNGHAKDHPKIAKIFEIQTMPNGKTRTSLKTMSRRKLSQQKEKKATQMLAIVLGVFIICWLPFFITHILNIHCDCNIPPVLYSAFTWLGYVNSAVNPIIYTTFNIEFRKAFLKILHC

C/C(=C(/OCCOc1ccc(Cl)cc1)c1ccc(Cl)cc1Cl)n1ccnc1
active: [1] 13.3 µM
not listed: [19] | [20]
inactive: all other assays above

CC(C)=CC(C)(C)C
not listed: [14] | [16] | [20]
inactive: all other assays above

CCOC(=O)CC(O)(CC(=O)OCC)C(=O)OCC
not listed: [11] | [18]
inactive: all other assays above
